Results filed as inconclusive are left out. Activity calls are given as the source filed them. The calls were made as follows: active = hit-call score of the fitted dose curve at least 0.9, where 1 is the maximum; inconclusive = response in the unintended direction; inactive = score below 0.9.
Target: Nuclear receptor subfamily 4 group A member 2 (Homo sapiens) (UniProt P43354)
Assay: ATG_NURR1_TRANS: Attagene TRANS-FACTORIAL HepG2 Assay for human Nuclear Receptor Related Protein 1 (NURR1) (AID 2282985)
Conditions: HepG2 Attagene TRANS reporter, mRNA readout
Method: ATG_TRANS is a cell-based, multiplexed-readout assay that uses HepG2, a human liver cell line, with measurements taken at 24 hours after chemical dosing in a 24-well plate.ATG_NURR1_TRANS is one of 30 assay component(s) measured or calculated from the ATG_TRANS assay. It is designed to make measurements of mRNA induction, a form of inducible reporter, as detected with fluorescence intensity signals by Reverse transcription polymerase chain reaction (RT-PCR) and Capillary electrophoresis technology.Data from the assay component ATG_NURR1_TRANS was analyzed into 1 assay endpoint. This assay endpoint, ATG_NURR1_TRANS, was analyzed in the positive analysis fitting direction relative to DMSO as the negative control and baseline of activity. Using a type of inducible reporter, measures of mRNA for gain-of-signal activity can be used to understand the reporter gene at the transcription factor-level as they relate to the gene NR4A2. Furthermore, this assay endpoint can be referred to as a primary readout, because this assay has produced multiple assay endpoints where this one serves a reporter gene function. To generalize the intended target to other relatable targets, this assay endpoint is annotated to the nuclear receptor intended target family, where the subfamily is orphan.
Human liver HepG2 cells are transiently transfected with multiple reporter transcription units (MRTUs) in 6-well plates using FuGene 6 reagent (Roche; 3 ml FuGene/1 mg DNA). The MRTU constructs are regulated by a cis-regulating element (promoter). […] A major difference between the CIS and TRANS system is that in CIS activities of endogenous TFs are measured, whereas the TRANS assay evaluates changes in activities of exogenous, chimeric NR-Gal4 proteins. […] At the end of 24 hour incubation, total RNA was isolated using TriZol reagent (Invitrogen). The isolated RNA is then reverse-transcribed using oligo(dT) primer and Mo-MLV reverse transcriptase (Invitrogen) with DNAse I (Ambion) treatment for 30 min. The one-tenth of the produced cDNA was amplified by PCR using Taq DNA polymerase (Invitrogen) and two reporter sequence-specific primers. The PCR products were fluorescently labeled by primer extension with 6-arboxyfluorescein (6-FAM) 5'-labeled reporter sequence-specific primer (2 min at 95 C, 20 s at 68 C and 10 min at 72 C) and these products were digested with 5U of HpaI (New England Biolabs) for 2h at 37 C. The fragments were purified using Qiaquick PCR columns (Qiagen), analyzed on an ABI 3130xL genetic analyzer (Applied Biosystems) with peak positions identified by using a set of X-rhodamine (ROX)-labeled MapMarker1000 molecular weight standards (BioVentures). The raw capillary electrophoresis data was processed using Attagraph software (Attagene).

Chain of Nuclear receptor subfamily 4 group A member 2 (Homo sapiens) (P43354 whole entry, looked up): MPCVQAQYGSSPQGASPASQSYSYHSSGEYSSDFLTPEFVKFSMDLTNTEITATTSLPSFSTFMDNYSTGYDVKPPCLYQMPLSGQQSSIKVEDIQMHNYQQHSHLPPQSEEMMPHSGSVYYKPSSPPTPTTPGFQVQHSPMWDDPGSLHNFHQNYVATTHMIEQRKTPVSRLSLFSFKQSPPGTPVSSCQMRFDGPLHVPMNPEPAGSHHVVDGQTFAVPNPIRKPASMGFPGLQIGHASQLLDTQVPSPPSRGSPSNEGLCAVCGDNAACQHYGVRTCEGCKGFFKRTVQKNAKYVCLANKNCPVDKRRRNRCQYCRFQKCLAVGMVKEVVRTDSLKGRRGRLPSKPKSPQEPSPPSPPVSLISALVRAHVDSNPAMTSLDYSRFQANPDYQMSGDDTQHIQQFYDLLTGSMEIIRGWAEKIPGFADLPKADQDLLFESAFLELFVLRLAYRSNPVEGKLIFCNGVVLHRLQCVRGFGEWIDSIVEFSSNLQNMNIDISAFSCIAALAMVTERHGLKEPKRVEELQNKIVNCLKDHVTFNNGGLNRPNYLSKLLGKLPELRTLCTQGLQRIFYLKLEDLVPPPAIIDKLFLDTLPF

| SMILES | outcome | AC50 |
| --- | --- | --- |
| CC(=O)OC1CCCCC1C(C)(C)C (stereo not given) | inactive | – |
| CCC[Si](OC)(OC)OC | inactive | – |
| Cc1c(O)cccc1O | inactive | – |
| c1ccc(Nc2cccc3ccccc23)cc1 | inactive | – |
| CN1CCN(C)CC1 | inactive | – |
| Nc1cccc(N)n1 | inactive | – |
| CCCCCCCC(=O)OCC(COC(=O)CCCCCCC)OC(=O)CCCCCCC | inactive | – |
| CN(C)Cc1cc(CN(C)C)c(O)c(CN(C)C)c1 | inactive | – |
| CC(CCC(=O)O)(c1ccc(O)cc1)c1ccc(O)cc1 | inactive | – |
| Nc1ccc(Cl)c(N)c1 | inactive | – |
| CCOC(=O)c1ccccc1C | inactive | – |
| CC1=CCC2CC1C2(C)C (stereo not given) | inactive | – |
| c1ccc2sc(SSN3CCOCC3)nc2c1 | inactive | – |
| CCCCOCCOC(=O)COc1ccc(Cl)cc1Cl | inactive | – |
| CCOC(=O)[C@H](O)[C@@H](O)C(=O)OCC | inactive | – |
| Fc1ccc(Br)cc1 | inactive | – |
| O=c1c(O)c(-c2ccc(O)cc2O)oc2cc(O)cc(O)c12 | inactive | – |
| CC1=NN(c2ccc(S(=O)(=O)O)cc2)C(=O)C1N=Nc1ccccc1 (stereo not given) | inactive | – |
| C=CC(=O)OCCCCCCOC(=O)C=C | inactive | – |
| CC(=O)c1ccc(S(=O)(=O)NC(=O)NC2CCCCC2)cc1 | inactive | – |

| SMILES | outcome | AC50 |
| --- | --- | --- |
| CCOc1ccc(NC(N)=O)cc1 | inactive | – |
| C=C(C)OC(C)=O | inactive | – |
| CC=C(C)C=CC=C(C)C | inactive | – |
| CCCCCCCOC(=O)c1ccc(O)cc1 | inactive | – |
| Oc1ccc(/C=C/c2cc(O)cc(O)c2)cc1 | – | 74.6 µM (active) |
| C/C=C/C=C/CCCCCCCO | inactive | – |
| O=S(=O)(O)c1ccc(Nc2nc(Nc3ccc(C=Cc4ccc(Nc5nc(Nc6ccc(S(=O)(=O)O)cc6)nc(N(CCO)CCO)n5)cc4S(=O)(=O)O)c(S(=O)(=O)O)c3)nc(N(CCO)CCO)n2)cc1 | inactive | – |
| C=C(C)[C@@H]1CC=C(C)CC1 | inactive | – |
| CCN1CCCC1=O | inactive | – |
| CO[Si](CCCS)(OC)OC | inactive | – |
| CCCCCC[C@@H](O)C/C=C\CCCCCCCC(=O)OCC(O)CO (stereo not given in full) | – | 132 µM (active) |
| O=C(OCc1ccccc1)c1ccc(O)cc1 | – | 158 µM (active) |
| Cc1ccc2c(c1)CCCN2 | inactive | – |
| C1CCSC1 | inactive | – |
| CCOC(=O)c1ccc(C)cc1 | inactive | – |
| N#Cc1ccc(C2CCCc3cncn32)cc1 (stereo not given) | inactive | – |
| CC/C=C\CCOC(=O)c1ccccc1O | inactive | – |
| C=CCCCCCCCCOC(C)=O | inactive | – |
| CC1=CC(C)C(C=O)CC1 (stereo not given) | inactive | – |
| CCCCCCCCCC(C)=O | inactive | – |
